Key:
Assay in all cases: log2 ratio of Biotin-Ahx-Ub-VS probe labelling (fragment/DMSO); higher = less target engagement (more negative = stronger competition), active = hit call of the paper (q ≤ 0.05, log2 ratio ≤ -1)
Settings in all cases: compound concentration: 200 uM; treatment time: 3 h
[1] = biological target: USP34 (UniProt Q70CQ2)
Method in brief: (§1)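 HEK293T lysate in Tris/CHAPS/IGEPAL buffer with protease inhibitors (495 µg per sample) was given fragment at 200 µM or vehicle for 3 h, in triplicate. It then received Biotin-Ahx-Ub-VS at 0.5 µM final for 1 h. Labelled DUBs were NeutrAvidin-enriched, digested with LysC and trypsin, and run by diaPASEF LC-MS/MS. Values are average log2 fragment/vehicle ratios by unpaired t-test on global-median-normalised Spectronaut quantities of proteins with ≥2 unique peptides.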

[2] = biological target: T1, USP36 (UniProt Q9P275)
T1 sequence (whole entry): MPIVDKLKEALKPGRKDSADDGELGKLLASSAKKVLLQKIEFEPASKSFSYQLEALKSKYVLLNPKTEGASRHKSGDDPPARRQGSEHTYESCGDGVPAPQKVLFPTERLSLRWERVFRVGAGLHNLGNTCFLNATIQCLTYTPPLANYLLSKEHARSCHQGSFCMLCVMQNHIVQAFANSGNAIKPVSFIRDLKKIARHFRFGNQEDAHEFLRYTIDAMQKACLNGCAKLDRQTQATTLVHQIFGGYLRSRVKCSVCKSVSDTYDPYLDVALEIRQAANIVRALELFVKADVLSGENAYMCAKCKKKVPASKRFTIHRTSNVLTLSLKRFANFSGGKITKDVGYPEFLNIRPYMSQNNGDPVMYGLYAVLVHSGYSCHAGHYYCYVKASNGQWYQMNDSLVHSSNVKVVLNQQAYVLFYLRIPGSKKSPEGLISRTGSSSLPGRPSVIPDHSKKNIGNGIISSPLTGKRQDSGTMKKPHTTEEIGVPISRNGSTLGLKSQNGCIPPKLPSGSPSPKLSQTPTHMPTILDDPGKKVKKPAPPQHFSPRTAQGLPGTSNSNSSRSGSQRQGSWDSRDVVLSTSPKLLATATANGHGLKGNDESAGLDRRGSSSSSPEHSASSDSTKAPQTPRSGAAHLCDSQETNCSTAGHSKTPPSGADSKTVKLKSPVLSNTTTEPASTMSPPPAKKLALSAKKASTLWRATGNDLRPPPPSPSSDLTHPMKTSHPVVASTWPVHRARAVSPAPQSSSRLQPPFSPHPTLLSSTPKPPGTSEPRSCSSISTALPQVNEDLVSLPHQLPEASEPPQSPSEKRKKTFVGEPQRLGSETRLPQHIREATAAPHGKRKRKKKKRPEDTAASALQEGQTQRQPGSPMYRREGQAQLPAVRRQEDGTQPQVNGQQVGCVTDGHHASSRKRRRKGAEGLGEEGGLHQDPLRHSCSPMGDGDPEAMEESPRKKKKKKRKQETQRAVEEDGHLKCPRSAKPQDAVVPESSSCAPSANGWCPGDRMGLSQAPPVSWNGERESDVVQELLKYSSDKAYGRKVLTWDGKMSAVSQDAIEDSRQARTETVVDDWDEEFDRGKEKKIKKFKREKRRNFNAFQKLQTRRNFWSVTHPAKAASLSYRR
Method in brief: as §1

[3] = biological target: T2, USP38 (UniProt Q8NB14)
T2 sequence (whole entry): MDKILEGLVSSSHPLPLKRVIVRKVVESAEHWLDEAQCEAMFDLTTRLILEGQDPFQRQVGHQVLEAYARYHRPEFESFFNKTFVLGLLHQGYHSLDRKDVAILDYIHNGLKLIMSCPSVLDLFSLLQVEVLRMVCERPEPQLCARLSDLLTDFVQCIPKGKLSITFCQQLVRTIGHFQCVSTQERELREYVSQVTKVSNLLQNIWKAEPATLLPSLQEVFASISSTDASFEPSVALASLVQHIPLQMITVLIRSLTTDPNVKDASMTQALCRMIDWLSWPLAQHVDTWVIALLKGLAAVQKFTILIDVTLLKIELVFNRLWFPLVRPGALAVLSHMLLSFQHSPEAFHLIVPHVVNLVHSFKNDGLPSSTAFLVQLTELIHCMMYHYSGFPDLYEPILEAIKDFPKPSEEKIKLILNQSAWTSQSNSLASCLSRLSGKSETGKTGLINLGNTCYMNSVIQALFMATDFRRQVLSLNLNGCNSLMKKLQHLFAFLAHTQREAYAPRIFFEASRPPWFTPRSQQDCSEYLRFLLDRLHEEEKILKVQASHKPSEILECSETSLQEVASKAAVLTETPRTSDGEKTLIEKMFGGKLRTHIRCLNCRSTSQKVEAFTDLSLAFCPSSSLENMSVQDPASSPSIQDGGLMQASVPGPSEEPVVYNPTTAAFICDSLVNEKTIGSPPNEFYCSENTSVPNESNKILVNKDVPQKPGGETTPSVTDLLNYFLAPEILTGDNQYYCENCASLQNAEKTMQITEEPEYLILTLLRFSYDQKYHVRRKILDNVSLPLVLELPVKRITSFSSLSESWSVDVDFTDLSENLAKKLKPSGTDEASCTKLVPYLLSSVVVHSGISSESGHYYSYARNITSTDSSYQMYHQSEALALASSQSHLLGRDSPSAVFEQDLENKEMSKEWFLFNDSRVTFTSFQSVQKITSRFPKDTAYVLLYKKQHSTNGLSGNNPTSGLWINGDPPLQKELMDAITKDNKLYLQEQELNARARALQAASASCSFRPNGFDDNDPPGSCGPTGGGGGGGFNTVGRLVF
Method in brief: as §1

[4] = biological target: T3, USP39 (UniProt Q53GS9)
T3 sequence (whole entry): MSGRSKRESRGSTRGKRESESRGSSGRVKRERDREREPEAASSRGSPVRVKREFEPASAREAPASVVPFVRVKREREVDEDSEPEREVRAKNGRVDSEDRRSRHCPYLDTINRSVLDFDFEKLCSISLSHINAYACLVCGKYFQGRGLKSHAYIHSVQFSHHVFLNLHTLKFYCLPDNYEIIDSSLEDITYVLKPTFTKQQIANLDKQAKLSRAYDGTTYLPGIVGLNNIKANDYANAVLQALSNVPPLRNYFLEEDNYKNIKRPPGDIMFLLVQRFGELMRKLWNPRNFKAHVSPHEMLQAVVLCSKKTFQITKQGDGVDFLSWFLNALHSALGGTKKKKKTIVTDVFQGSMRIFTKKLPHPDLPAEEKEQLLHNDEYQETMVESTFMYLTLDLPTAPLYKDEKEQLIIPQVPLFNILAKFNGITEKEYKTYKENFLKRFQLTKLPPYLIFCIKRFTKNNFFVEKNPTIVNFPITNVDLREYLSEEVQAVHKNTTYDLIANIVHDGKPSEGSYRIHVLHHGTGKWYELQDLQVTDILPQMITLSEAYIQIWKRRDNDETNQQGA
Method in brief: as §1

[5] = biological target: T4, USP4 (UniProt Q13107)
T4 sequence (whole entry): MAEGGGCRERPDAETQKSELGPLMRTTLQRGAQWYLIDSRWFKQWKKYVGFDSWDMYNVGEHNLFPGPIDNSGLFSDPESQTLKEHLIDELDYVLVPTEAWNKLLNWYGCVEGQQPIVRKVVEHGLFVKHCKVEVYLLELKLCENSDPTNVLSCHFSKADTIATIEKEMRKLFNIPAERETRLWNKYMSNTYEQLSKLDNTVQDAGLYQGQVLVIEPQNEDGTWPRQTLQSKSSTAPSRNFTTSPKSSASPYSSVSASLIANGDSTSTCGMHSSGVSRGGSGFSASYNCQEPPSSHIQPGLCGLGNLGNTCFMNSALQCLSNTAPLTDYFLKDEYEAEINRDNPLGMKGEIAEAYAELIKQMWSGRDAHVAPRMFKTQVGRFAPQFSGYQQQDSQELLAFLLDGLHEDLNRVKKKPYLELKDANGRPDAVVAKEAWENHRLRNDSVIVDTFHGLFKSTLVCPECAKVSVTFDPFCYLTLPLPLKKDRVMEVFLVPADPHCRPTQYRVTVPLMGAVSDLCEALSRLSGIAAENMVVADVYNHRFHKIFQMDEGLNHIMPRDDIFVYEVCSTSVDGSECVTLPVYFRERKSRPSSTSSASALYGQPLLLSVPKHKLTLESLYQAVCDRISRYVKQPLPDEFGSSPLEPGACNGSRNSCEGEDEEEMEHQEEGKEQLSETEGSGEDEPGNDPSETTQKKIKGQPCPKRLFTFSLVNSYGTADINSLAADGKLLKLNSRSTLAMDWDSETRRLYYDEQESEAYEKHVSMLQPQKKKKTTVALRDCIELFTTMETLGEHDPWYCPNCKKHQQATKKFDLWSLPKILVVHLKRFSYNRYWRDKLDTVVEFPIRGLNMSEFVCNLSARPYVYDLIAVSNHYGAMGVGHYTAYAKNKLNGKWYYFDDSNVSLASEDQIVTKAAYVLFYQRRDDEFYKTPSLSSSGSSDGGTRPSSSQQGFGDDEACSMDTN
Method in brief: as §1

Measured: log2 ratio of Biotin-Ahx-Ub-VS probe labelling

Sequence of USP34 (Q70CQ2 whole entry, the tested form may be a part): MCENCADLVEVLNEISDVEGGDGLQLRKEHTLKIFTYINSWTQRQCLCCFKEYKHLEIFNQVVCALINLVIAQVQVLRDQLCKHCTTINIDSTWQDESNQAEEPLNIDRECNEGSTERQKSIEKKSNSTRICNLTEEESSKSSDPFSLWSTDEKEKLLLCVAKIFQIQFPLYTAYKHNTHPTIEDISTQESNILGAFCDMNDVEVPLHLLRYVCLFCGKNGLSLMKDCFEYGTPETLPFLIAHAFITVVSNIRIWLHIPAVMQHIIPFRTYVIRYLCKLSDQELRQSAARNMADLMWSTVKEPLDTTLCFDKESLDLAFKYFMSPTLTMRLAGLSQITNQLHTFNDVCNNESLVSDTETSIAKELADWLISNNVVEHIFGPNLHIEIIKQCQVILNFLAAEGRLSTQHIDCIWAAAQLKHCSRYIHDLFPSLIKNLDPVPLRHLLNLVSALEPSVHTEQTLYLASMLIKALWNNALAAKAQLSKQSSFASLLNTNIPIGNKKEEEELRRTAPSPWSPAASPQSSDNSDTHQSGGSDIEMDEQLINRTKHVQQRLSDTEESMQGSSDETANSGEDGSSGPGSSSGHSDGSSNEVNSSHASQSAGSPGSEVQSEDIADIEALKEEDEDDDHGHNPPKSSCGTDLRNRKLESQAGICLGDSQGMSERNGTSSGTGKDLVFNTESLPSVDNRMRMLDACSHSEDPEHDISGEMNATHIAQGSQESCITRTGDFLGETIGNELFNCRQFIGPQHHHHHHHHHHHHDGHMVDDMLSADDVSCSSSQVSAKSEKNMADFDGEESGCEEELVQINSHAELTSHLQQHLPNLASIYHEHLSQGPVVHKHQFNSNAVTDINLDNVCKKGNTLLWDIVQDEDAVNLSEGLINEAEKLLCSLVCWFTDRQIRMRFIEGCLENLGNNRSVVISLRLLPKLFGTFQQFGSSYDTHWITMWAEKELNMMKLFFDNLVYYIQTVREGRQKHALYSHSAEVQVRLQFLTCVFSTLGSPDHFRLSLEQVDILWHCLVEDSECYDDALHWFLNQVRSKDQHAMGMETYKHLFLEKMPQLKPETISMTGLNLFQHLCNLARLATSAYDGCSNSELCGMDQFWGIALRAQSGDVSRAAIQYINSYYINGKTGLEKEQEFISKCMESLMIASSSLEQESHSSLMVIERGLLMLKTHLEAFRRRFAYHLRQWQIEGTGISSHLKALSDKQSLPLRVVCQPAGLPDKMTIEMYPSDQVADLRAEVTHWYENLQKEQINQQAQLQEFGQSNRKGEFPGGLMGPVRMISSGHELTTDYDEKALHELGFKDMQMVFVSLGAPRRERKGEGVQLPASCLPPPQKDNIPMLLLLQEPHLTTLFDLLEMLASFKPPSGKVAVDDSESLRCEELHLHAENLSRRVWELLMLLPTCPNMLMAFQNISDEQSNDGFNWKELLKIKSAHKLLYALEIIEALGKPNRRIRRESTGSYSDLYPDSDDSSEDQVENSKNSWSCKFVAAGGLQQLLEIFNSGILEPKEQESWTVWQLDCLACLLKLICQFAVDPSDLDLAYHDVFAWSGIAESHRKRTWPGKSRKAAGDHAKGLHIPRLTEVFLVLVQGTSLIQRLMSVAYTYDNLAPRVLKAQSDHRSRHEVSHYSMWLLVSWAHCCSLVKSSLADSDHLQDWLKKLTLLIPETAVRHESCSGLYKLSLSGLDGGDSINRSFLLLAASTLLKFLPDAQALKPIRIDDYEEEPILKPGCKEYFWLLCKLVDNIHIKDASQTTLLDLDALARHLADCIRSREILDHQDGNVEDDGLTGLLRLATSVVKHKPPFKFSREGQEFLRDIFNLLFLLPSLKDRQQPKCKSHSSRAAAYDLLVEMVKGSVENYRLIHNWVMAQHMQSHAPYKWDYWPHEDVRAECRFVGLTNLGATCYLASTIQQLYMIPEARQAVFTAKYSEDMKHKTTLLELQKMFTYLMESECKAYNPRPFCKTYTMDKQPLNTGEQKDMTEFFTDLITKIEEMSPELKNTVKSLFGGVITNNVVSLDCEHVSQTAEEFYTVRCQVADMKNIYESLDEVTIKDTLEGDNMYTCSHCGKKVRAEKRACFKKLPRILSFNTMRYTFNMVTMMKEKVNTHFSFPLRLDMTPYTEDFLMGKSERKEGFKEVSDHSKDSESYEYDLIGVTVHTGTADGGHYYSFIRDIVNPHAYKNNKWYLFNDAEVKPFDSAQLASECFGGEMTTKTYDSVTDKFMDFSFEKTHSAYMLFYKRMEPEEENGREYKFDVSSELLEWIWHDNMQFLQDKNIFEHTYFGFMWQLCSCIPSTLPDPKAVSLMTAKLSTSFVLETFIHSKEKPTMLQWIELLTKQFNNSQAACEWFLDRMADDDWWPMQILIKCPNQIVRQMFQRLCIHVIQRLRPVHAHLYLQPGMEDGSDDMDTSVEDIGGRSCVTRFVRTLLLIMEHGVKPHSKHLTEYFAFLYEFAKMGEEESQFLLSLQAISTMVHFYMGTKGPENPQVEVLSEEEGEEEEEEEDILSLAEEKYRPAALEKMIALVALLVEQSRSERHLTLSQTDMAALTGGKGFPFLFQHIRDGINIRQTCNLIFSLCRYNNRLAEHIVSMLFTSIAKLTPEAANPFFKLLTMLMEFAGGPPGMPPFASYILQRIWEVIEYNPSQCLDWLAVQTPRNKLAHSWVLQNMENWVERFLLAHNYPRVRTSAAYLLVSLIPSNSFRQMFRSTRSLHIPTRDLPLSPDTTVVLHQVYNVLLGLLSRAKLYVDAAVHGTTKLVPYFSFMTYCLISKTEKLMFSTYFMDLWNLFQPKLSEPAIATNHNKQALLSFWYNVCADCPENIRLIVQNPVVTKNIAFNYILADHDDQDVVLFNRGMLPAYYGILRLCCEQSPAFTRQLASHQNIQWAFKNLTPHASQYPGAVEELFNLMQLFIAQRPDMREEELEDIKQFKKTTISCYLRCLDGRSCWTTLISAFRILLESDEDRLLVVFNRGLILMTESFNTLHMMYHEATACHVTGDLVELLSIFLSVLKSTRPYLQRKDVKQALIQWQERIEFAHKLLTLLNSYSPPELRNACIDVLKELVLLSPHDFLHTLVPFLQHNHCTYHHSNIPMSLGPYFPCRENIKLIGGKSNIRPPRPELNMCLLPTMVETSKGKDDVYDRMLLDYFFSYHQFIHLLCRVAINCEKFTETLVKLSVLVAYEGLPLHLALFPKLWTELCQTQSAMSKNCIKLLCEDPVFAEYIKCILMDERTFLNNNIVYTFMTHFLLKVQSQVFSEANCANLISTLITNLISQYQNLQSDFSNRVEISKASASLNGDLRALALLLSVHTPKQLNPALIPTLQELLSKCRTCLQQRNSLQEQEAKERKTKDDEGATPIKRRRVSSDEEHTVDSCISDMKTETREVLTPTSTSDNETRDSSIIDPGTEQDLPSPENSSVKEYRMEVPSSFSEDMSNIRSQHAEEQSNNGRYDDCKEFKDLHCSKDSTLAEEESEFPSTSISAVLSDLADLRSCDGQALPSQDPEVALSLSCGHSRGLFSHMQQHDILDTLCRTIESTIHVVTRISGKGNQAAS

O=C(CCl)Nc1cccc(NC(=O)c2ccccc2)c1
inactive: [1] 0.0355 | [2] -0.11 | [3] 0.15 | [4] 0.0551 | [5] 0.199
